# Unmarked numbers belong to inactive results.
# How the values were obtained:
# CMK = assay: CellTox Green cytotoxicity fluorescence relative to DMSO vehicle (fold of vehicle RFU); higher = more cell death (loss of membrane integrity), active = 2 or more
# In short: (§1)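 Single compounds from the Selleckchem apoptosis library were applied at final 0.01, 0.1 and 1 µM (0.1% DMSO vehicle) to MV4-11, CMK and Kasumi-1 cells seeded at 4.0 × 10^4 cells per well with CellTox Green reagent. After incubation at 37 °C, 5% CO2, fluorescence was read at 24, 48 and 72 h. Cytotoxicity, meaning loss of membrane integrity, is shown as fold of the DMSO vehicle signal.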
# Kasumi-1 = assay: as above
# In short: as §1
Compound,"CellTox Green cytotoxicity fluorescence (CMK; 0.01 µM, 24 h)","CellTox Green cytotoxicity fluorescence (CMK; 0.01 µM, 48 h)","CellTox Green cytotoxicity fluorescence (CMK; 0.01 µM, 72 h)","CellTox Green cytotoxicity fluorescence (CMK; 0.1 µM, 24 h)","CellTox Green cytotoxicity fluorescence (CMK; 0.1 µM, 48 h)","CellTox Green cytotoxicity fluorescence (CMK; 0.1 µM, 72 h)","CellTox Green cytotoxicity fluorescence (CMK; 1 µM, 24 h)","CellTox Green cytotoxicity fluorescence (CMK; 1 µM, 48 h)","CellTox Green cytotoxicity fluorescence (CMK; 1 µM, 72 h)","CellTox Green cytotoxicity fluorescence (Kasumi-1; 0.01 µM, 24 h)","CellTox Green cytotoxicity fluorescence (Kasumi-1; 0.01 µM, 48 h)","CellTox Green cytotoxicity fluorescence (Kasumi-1; 0.01 µM, 72 h)","CellTox Green cytotoxicity fluorescence (Kasumi-1; 0.1 µM, 24 h)","CellTox Green cytotoxicity fluorescence (Kasumi-1; 0.1 µM, 48 h)","CellTox Green cytotoxicity fluorescence (Kasumi-1; 0.1 µM, 72 h)","CellTox Green cytotoxicity fluorescence (Kasumi-1; 1 µM, 24 h)","CellTox Green cytotoxicity fluorescence (Kasumi-1; 1 µM, 48 h)","CellTox Green cytotoxicity fluorescence (Kasumi-1; 1 µM, 72 h)"
Cc1cc2c(C(C)C)c(O)c(O)c(C=O)c2c(O)c1-c1c(C)cc2c(C(C)C)c(O)c(O)c(C=O)c2c1O,0.986,0.967,0.952,0.998,0.982,0.961,0.986,0.979,0.85,0.96,0.957,0.955,0.99,0.973,0.975,0.98,0.966,0.978
COc1cc([C@@H]2c3cc4c(cc3[C@H](O)[C@H]3COC(=O)[C@@H]23)OCO4)cc(OC)c1OC [Picropodophyllin],0.955,0.958,0.973,1.06,1.23,1.08,1.34,2.12 (active),1.58,0.945,0.978,0.997,0.993,0.999,1.06,1.16,1.35,1.48
COc1ccc2c(c1)/C(=C/c1cnc[nH]1)C(=O)N2,0.911,0.923,1.04,0.922,0.924,1.05,0.934,0.914,0.881,0.934,0.941,0.971,0.976,0.981,0.966,0.881,0.948,0.963
CC[C@H](C)[C@@H]([C@@H](CC(=O)N1CCC[C@H]1[C@H](OC)[C@@H](C)C(=O)N[C@H](C)[C@@H](O)c1ccccc1)OC)N(C)C(=O)[C@@H](NC(=O)[C@@H](NC)C(C)C)C(C)C [Monomethyl auristatin E],1.24,1.82,1.43,1.52,2.24 (active),1.56,1.97,2.64 (active),1.78,1.06,1.27,1.44,1.17,1.42,1.53,1.31,1.56,1.62
CC1=C(O)C(=O)C=C2C1=CC=C1[C@@]2(C)CC[C@@]2(C)[C@@H]3C[C@](C)(C(=O)O)CC[C@]3(C)CC[C@]12C [Celastrol],0.959,0.961,0.98,0.946,0.94,0.932,2.38 (active),3.09 (active),2.25 (active),0.916,0.923,0.903,0.954,0.962,0.952,1.23,1.43,1.47
COc1cc(C)[nH]c(=O)c1CNC(=O)c1c(C)n([C@H](C)C2CCOCC2)c2ccccc12,0.942,0.948,0.965,0.936,0.944,0.919,0.949,0.973,0.965,0.935,0.952,0.966,0.97,0.948,0.954,1.03,0.982,0.976
Cn1c(COP(=O)(NCCBr)NCCBr)cnc1[N+](=O)[O-],0.974,0.98,0.991,0.972,0.996,1.07,0.975,1.24,1.89,1.03,0.968,0.958,0.962,0.956,0.952,0.977,0.974,0.977
O=C(O)C(=O)c1cn(Cc2ccccc2)c2ccc(-c3ccc(OC(F)(F)F)cc3)cc12 [Tiplaxtinin],1.02,1.01,1,1.01,1.02,0.987,0.968,0.972,0.943,1.02,1.01,1.03,1.02,1.02,1.03,0.968,0.983,0.973
O=c1[nH]c2ccccc2n1C1CCN(Cc2ccc(-c3[nH]c4cc5ncnc5cc4nc3-c3ccccc3)cc2)CC1,1.02,0.991,0.913,0.983,0.97,0.906,0.966,0.967,0.949,0.972,0.961,0.96,0.969,0.99,0.958,1.08,1.29,1.35
CN[C@@H]1C[C@H]2O[C@@](C)([C@@H]1OC)n1c3ccccc3c3c4c(c5c6ccccc6n2c5c31)C(=O)NC4 [Staurosporine],0.96,0.998,1.07,1.01,1.29,1.4,1.1,1.45,1.29,0.984,1.18,1.24,1.08,1.54,1.74,1.67,2.08 (active),2.12 (active)

# Source: the supplement of paper PMC7595190
